Consider 20 molecules from PubChem BioAssay (NCI).

A short description of assay [1]: NCI Yeast Anticancer Drug Screen. Data for the rad50 strain (AID 155).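 Note: 0% = growth of vehicle-only cultures of the same strain.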 The settings on record: S. cerevisiae rad50 strain growth inhibition; at 50.0 µM; stronger effect = higher value. The procedure, abridged:
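Inhibition values express reduced yeast growth in compound-treated cultures relative to vehicle-treated controls.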

Assay [2] is described as follows: NCI Yeast Anticancer Drug Screen. Data for the mec2-1 strain (AID 157). The settings on record: S. cerevisiae mec2-1 strain, at 50.0 µM, stronger effect = higher value. The procedure, abridged: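 Mutant yeast (mec2-1) grown with compound; growth inhibition relative to vehicle control reported.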
Assay [3] in a line: NCI Yeast Anticancer Drug Screen. Data for the sgs1 mgt1 strain (AID 161).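 Note: 0% = growth of cultures given vehicle only.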 The settings on record: S. cerevisiae sgs1 mgt1 strain, at 50.0 µM, stronger effect = higher value. The procedure, abridged:
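Percent growth inhibition was derived by comparing compound-exposed mutant yeast with vehicle-exposed cultures. The strain carries alterations in DNA damage repair.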

Assay [4] is described as follows: NCI Yeast Anticancer Drug Screen. Data for the cln2 rad14 strain (AID 165).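 Note: 0% = growth equal to vehicle treated cultures.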 The settings on record: S. cerevisiae cln2 rad14 strain, at 50.0 µM, stronger effect = higher value. The procedure, abridged: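 Readout is yeast growth inhibition versus vehicle-treated controls, using a strain with cln2 and rad14 alterations exposed to compound.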
Assay [5] is described as follows: NCI Yeast Anticancer Drug Screen. Data for the bub3 strain (AID 167). The settings on record: S. cerevisiae bub3 mutant strain, at 50.0 µM, stronger effect = higher value. The procedure, abridged: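 Steps: expose the mutant yeast strain to compound; grow alongside vehicle-treated cultures; measure growth; express inhibition against the vehicle cultures.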
Assay [6] in a line: NCI Yeast Anticancer Drug Screen. Data for the mlh1 rad18 strain (AID 175). The settings on record: S. cerevisiae mlh1 rad18 strain growth inhibition; at 50.0 µM; stronger effect = higher value. The procedure, abridged:
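Genetically defined yeast (DNA repair-deficient) exposed to compounds; growth inhibition determined relative to vehicle.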

Compounds without any hit were thinned out: in the full panel of roughly 79,000, 15% have a hit. A number with no mark means an inactive call. Active and inactive are the calls of the source. Cut-off read from the data, not from the text of the source: active = growth inhibition above about 70%; inactive = the rest.

As for `O/N=C1\CCCC\C1=N/O.O/N=C1\CCCC\C1=N/O.[Pt]`, the growth inhibition is 34.8% in assay [1]; -0.8% in assay [2]; 8.05% in assay [3]; 19.3% in assay [4]; -1.75% in assay [5]; 8.05% in assay [6].
In the case of `CC(C)C(=O)Nc1ccccc1`, the growth inhibition in assay [1] is 2.9%; in assay [2], -11.9%; in assay [3], 2.7%; in assay [4] it was -25.6%; in assay [5] it was -13.6%; in assay [6], 15.6%.
Regarding `O=[N+]([O-])c1ccc(N/N=C2\C=C(c3ccccc3)C(c3ccccc3)C2)c([N+](=O)[O-])c1` (stereo not given), the growth inhibition was -36.3% in assay [1]; 8.95% in assay [2]; -9.25% in assay [3]; 23.1% in assay [4]; 96.8% (active) in assay [5]; -14.2% in assay [6].
`COC(=O)c1ccccc1/C=C1\Cc2ccc3c(c2C1=O)CCCC3`: the growth inhibition in assay [1] is -30.9%; in assay [2], -52.6%; in assay [3], -18.9%; in assay [4], -7.4%; in assay [5], 5.6%; in assay [6], -25.2%.
As for `CC(=O)CCCCCCCCCCCCCC(C)=O`, the growth inhibition in assay [1] was -18.1%; in assay [2] it was -5.1%; in assay [3] it was -21.1%; in assay [4] it was -10.8%; in assay [5], 6.25%; in assay [6], -6%.
Take `CC(=O)c1cc2c(Br)cccc2oc1=O`: the growth inhibition is -38% in assay [1]; -42.4% in assay [2]; -32.5% in assay [3]; -3.3% in assay [4]; -42.9% in assay [5]; -36.2% in assay [6].
For the molecule `CC/C(=N\NS(=O)(=O)c1ccc(C)cc1)c1ccc(Br)cc1`, the growth inhibition in assay [1] is 27.4%; in assay [2], -7.2%; in assay [3], -1.6%; in assay [4], -7.3%; in assay [5], -3.6%; in assay [6] it was 3.4%.
For `O=c1[nH]c2nc3ccccc3c(=O)n2/c1=C/c1ccco1`, the growth inhibition was 30.2% in assay [1]; 16.8% in assay [2]; 5.5% in assay [3]; 20.2% in assay [4]; 23.1% in assay [5]; 3.95% in assay [6].
Consider `CC(=O)N1CCN(c2ccccc2Cl)CC1`, for which the growth inhibition was -10% in assay [1]; -17.2% in assay [2]; -18.4% in assay [3]; -3.45% in assay [4]; -10.6% in assay [5]; -22.7% in assay [6].
Turning to `Cc1cc(C(O)CCCc2ccccc2)cc(C)c1O` (stereo not given), the growth inhibition in assay [1] was 37.6%; in assay [2], 6.4%; in assay [3] it was 3.7%; in assay [4], 34.4%; in assay [5] it was 42%; in assay [6], 5.1%.
As for `CCN(CC)CCOC(=O)c1c(C)c(C)cc(C)c1C`, the growth inhibition in assay [1] was -17.4%; in assay [2] it was -5.45%; in assay [3], -6.45%; in assay [4] it was -29.5%; in assay [5], -8.3%; in assay [6], -7.7%.
`COc1cc(C(=O)O)ccc1OS(=O)(=O)O`: the growth inhibition in assay [1] is -17.4%; in assay [2], -62.5%; in assay [3], -10.7%; in assay [4] it was -21.6%; in assay [5], -11%; in assay [6], -31.3%.
For `CC1(Nc2ccccc2)OC(=O)c2ccccc21` (stereo not given), the growth inhibition in assay [1] is -14.2%; in assay [2] it was -13.7%; in assay [3] it was -15.4%; in assay [4], -8.85%; in assay [5], -7.4%; in assay [6], -0.85%.
`O=C(CC(=O)C(F)(F)F)c1ccc2c(c1)Cc1ccccc1-2`: the growth inhibition in assay [1] is -10.2%; in assay [2], 28.9%; in assay [3], 3.75%; in assay [4] it was 14.9%; in assay [5] it was -2.7%; in assay [6], 23.6%.
As for `Cn1c2c(c(=O)n(C)c1=O)CCC(=O)N2`, the growth inhibition in assay [1] is 4.95%; in assay [2] it was 0.7%; in assay [3], -6.5%; in assay [4] it was -32.6%; in assay [5], -2.4%; in assay [6], -9.4%.
For `COc1cc2c(cc1OC)[C@H](C)N1CCc3cc(OC)c(OC)cc3[C@@H]1C2`, the growth inhibition in assay [1] was 2.1%; in assay [2], -29.6%; in assay [3], 6.65%; in assay [4], 14.3%; in assay [5] it was 9.45%; in assay [6], -37%.
On to `CCOC(=O)C(C)N1CCCCCC1` (stereo not given), for which the growth inhibition is -28.8% in assay [1]; -30.4% in assay [2]; -17.8% in assay [3]; -28.5% in assay [4]; -8.25% in assay [5]; -10.8% in assay [6].
Take `Cn1c(=O)c2c(nc(N3CCOCC3)n2CCCNCC(O)c2ccc(O)c(O)c2)n(C)c1=O` (stereo not given): the growth inhibition in assay [1] was -40.9%; in assay [2], 4.3%; in assay [3], -13.2%; in assay [4], -29.9%; in assay [5], -2.1%; in assay [6] it was -21.6%.
With `CCC(C)(NC(N)=O)c1ccccc1` (stereo not given), the growth inhibition in assay [1] is -6.9%; in assay [2], 10.4%; in assay [3] it was -12.1%; in assay [4] it was -7.5%; in assay [5] it was -12.9%; in assay [6], -7.35%.
`O=C(Nc1ccccc1)c1ccccc1C(O)(c1ccccc1)c1ccc(Cl)cc1` (stereo not given): the growth inhibition in assay [1] is 84.7% (active); in assay [2], 14%; in assay [3], 77% (active); in assay [4] it was 11.1%; in assay [5], 52%; in assay [6] it was 56.3%.
